# Reference: PubChem BioAssay (NCATS)
# Records with an inconclusive call do not appear. Entries that show only a call come without a potency. Active and inactive are the calls of the source. Unless noted, calls follow the shape of the dose curve; as a rule, active = well fitted inhibition curve with a large enough effect; inconclusive = small, poorly fitted or top-dose-only effect; inactive = flat fitted curve, though single readings scatter.
# Target: Catechol O-methyltransferase (Homo sapiens) (UniProt P21964)
# Assay: Confirmatory Screen for Target Class Profiling of Small Molecule Inhibitors of Methyltransferases (AID 1745852; calls by dose curve)
# Conditions: MTase-Glo luminescence, SAH detection, recombinant enzyme; measured here: COMT max response; stronger effect = lower value
# Potency is read from the fitted curve at half-maximal effect.
# Chain of Catechol O-methyltransferase (Homo sapiens) (P21964 whole entry, looked up): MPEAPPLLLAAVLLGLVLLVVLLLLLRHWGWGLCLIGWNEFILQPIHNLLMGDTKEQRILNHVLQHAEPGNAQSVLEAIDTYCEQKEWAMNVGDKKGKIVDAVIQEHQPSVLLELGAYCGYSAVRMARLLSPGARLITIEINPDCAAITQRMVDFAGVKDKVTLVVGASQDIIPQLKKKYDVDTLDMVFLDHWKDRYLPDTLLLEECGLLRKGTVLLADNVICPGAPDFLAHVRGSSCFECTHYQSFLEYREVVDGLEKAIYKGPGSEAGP
row,SMILES,activity [%]
1,COc1cc(O)c(C(=O)CCc2ccc(O)cc2)c(O[C@@H]2O[C@H](CO)[C@@H](O)[C@H](O)[C@H]2O)c1,-69.8
2,O=C(NCc1ccc(Oc2ccccc2)cc1)c1nc(-c2cc(Br)c(O)c(Br)c2)no1,-16.2
3,CC(C)(C)c1ccc(-c2nc3ccccc3[nH]2)cc1,-68.9
4,CN1CCN(C(=O)c2ccc(Nc3nccc(-c4cccs4)n3)cc2Cl)CC1,-2.55
5,O=[N+]([O-])c1ccc(-[n+]2nc(-c3ccccc3)nn2-c2ccc(I)cc2)cc1,-47.4

# Target: Guanidinoacetate N-methyltransferase (Homo sapiens) (UniProt Q14353)
# Assay: as above
# Conditions: MTase-Glo luminescence, SAH detection, recombinant enzyme; activity change, negative = inhibition: at 57.3 µM (top of the series) unless noted; series mostly up to 57.3 µM
SMILES,"activity change, negative = inhibition",Potency
COc1cc(O)c(C(=O)CCc2ccc(O)cc2)c(O[C@@H]2O[C@H](CO)[C@@H](O)[C@H](O)[C@H]2O)c1,-2.33% [at 29.8 µM],
O=C(NCc1ccc(Oc2ccccc2)cc1)c1nc(-c2cc(Br)c(O)c(Br)c2)no1,,42.9 µM (active)
CC(C)(C)c1ccc(-c2nc3ccccc3[nH]2)cc1,,10.5 µM (active)
CN1CCN(C(=O)c2ccc(Nc3nccc(-c4cccs4)n3)cc2Cl)CC1,0%,
O=[N+]([O-])c1ccc(-[n+]2nc(-c3ccccc3)nn2-c2ccc(I)cc2)cc1,,21.5 µM (active)

# Target: Nicotinamide N-methyltransferase (Homo sapiens) (UniProt P40261)
# Assay: as above
# Conditions: MTase-Glo luminescence, SAH detection, recombinant enzyme; measured here: NNMT max response; stronger effect = lower value
# Chain of Nicotinamide N-methyltransferase (Homo sapiens) (P40261 whole entry, looked up): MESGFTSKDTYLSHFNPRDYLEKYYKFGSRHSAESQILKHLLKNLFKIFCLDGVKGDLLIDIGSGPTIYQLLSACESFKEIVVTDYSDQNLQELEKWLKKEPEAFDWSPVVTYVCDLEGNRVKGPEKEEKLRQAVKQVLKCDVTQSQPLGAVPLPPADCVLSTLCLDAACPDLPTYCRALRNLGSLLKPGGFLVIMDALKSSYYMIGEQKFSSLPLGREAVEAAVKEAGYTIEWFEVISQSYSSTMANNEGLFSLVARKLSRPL
row,SMILES,activity [%]
1,COc1cc(O)c(C(=O)CCc2ccc(O)cc2)c(O[C@@H]2O[C@H](CO)[C@@H](O)[C@H](O)[C@H]2O)c1,0.372
2,O=C(NCc1ccc(Oc2ccccc2)cc1)c1nc(-c2cc(Br)c(O)c(Br)c2)no1,-75.3
3,CC(C)(C)c1ccc(-c2nc3ccccc3[nH]2)cc1,-65.6
4,CN1CCN(C(=O)c2ccc(Nc3nccc(-c4cccs4)n3)cc2Cl)CC1,-31.1
5,O=[N+]([O-])c1ccc(-[n+]2nc(-c3ccccc3)nn2-c2ccc(I)cc2)cc1,-39.3

# Target: Phenylethanolamine N-methyltransferase (Homo sapiens) (UniProt P11086)
# Assay: as above
# Conditions: MTase-Glo luminescence, SAH detection, recombinant enzyme; measured here: PNMT max response; stronger effect = lower value
# Chain of Phenylethanolamine N-methyltransferase (Homo sapiens) (P11086 whole entry, looked up): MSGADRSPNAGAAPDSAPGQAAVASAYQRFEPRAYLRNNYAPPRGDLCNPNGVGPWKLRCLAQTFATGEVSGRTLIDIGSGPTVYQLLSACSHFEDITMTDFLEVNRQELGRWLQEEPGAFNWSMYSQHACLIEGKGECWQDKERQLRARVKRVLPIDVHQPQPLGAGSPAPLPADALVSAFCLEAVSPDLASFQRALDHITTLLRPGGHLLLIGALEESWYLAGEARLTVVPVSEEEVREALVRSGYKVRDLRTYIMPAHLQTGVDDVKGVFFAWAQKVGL
row,SMILES,activity [%]
1,COc1cc(O)c(C(=O)CCc2ccc(O)cc2)c(O[C@@H]2O[C@H](CO)[C@@H](O)[C@H](O)[C@H]2O)c1,0.533
2,O=C(NCc1ccc(Oc2ccccc2)cc1)c1nc(-c2cc(Br)c(O)c(Br)c2)no1,-0.151
3,CC(C)(C)c1ccc(-c2nc3ccccc3[nH]2)cc1,-70.3
4,CN1CCN(C(=O)c2ccc(Nc3nccc(-c4cccs4)n3)cc2Cl)CC1,-3.47
5,O=[N+]([O-])c1ccc(-[n+]2nc(-c3ccccc3)nn2-c2ccc(I)cc2)cc1,-49.2

# Target: Glutathione peroxidase 1 (Homo sapiens) (UniProt P07203)
# Assay: Primary qHTS Assay for Inhibitors of Recombinant Selenoprotein Glutathione Peroxidase 1 (GPX1) (AID 1845191); also: nearly all actives have a fitted effect of over 65% in size
# Conditions: recombinant GPX1, GR-coupled NADPH fluorescence, 15 min; series mostly up to 48.8 µM
# Summary of the method: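 GR-coupled readout: NADPH consumption tracked by fluorescence, ex 340/em 450 nm, at t=0 and after 15 min at RT. Final mix 10 nM GPX1, 1 mM GSH, 0.5 mM CHP, 0.5 mM NADPH, 100 nM GR, 0.01% BSA, following 30 min enzyme–compound preincubation.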
# Chain of Glutathione peroxidase 1 (Homo sapiens) (P07203 whole entry, looked up): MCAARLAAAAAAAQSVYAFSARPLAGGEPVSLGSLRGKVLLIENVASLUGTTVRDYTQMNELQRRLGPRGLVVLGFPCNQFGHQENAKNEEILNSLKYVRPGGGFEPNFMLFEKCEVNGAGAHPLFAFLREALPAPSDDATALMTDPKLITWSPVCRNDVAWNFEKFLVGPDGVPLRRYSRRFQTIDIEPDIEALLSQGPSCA
row,SMILES,Potency
1,COc1cc([C@@H](CC(=O)O)c2ccc(C)c(CN3C[C@@H](C)Oc4ccccc4S3(=O)=O)c2)cc2nnn(C)c12,inactive
2,CCCCn1ccc(N2CCC(c3ccccc3)CC2)c(Cl)c1=O,inactive
3,O=C(NNc1ccccc1)c1ccncc1,inactive
4,COc1ccccc1NC(=O)Nc1ccc2ccccc2c1,inactive
5,CC1OC2OC3C(OCC(O)C3O)OC(=O)C34CCC(C)(C)CC3C3=CCC5C6(C)CC(O)C(OC7OC(CO)C(O)C(O)C7OC7OCC(OC(=O)CC(C)(O)CC(=O)OC1C(OC1OCC(O)C(O)C1O)C2O)C(O)C7O)C(C)(CO)C6CCC5(C)C3(C)CC4O (configuration not stated),inactive
6,COc1cc(O)c(C(=O)CCc2ccc(O)cc2)c(O[C@@H]2O[C@H](CO)[C@@H](O)[C@H](O)[C@H]2O)c1,inactive
7,CCOC(=O)c1cnn(-c2ccc(NC(=O)C(Cl)=C(Cl)Cl)cc2)c1C(F)(F)F,inactive
8,CN(CCCNC(=O)c1ccc2nc3c(c(Cl)c2c1)CCCC3)Cc1ccccc1,inactive
9,Cc1ccc2c(Nc3ccc(Cl)cc3)nccc2c1Nc1ncccc1-c1ncnc2nc[nH]c12,inactive
10,O=C(NCc1ccc(Oc2ccccc2)cc1)c1nc(-c2cc(Br)c(O)c(Br)c2)no1,inactive
11,CCN(CC)c1ccc(C(=C2C=CC(=[N+](CC)CC)C=C2)c2cc(S(=O)(=O)O)ccc2S(=O)(=O)[O-])cc1,inactive
12,O=C(Nc1ccc(F)cc1)N1CCc2ccccc2C1c1ccc(C(F)(F)F)cc1 (configuration not stated),inactive
13,CC(C)(C)c1ccc(-c2nc3ccccc3[nH]2)cc1,inactive
14,C=C(C)C(=O)OC1[C@@H]2C(=C)C(=O)O[C@@H]2C[C@@H](C)[C@@H]2C=CC(=O)[C@@]12C (some centres not stated),inactive
15,COc1ccccc1-c1cc(Nc2cccc(CS(N)(=O)=O)c2)ncn1,inactive
16,CC1(C)CC23[C@@H]4CC(=O)[C@@H]2COC(=O)[C@@H]3CC[C@H]41,inactive

row,SMILES,Potency
1,CN1CCN(C(=O)c2ccc(Nc3nccc(-c4cccs4)n3)cc2Cl)CC1,inactive
2,Cn1cnc(-c2nccc3c(=O)[nH]c(OCCCC(F)(F)F)nc23)c1,8.06 µM (active)
3,CC(C)[C@@H](C)/C=C/[C@@H](C)[C@H]1CC[C@H]2C3=CC=C4C[C@@H](O)CC[C@]4(C)C3=CC[C@]12C,inactive
4,Cc1[nH]c(/C=C2\C(=O)Nc3ccc(F)cc32)c(C)c1C(=O)NC[C@H](O)CN1CCOCC1,inactive
5,CCN(CCCOc1ccc2c(Nc3cc(CC(=O)Nc4cccc(F)c4)[nH]n3)ncnc2c1)CCOP(=O)(O)O,inactive
6,O=C1c2c(O[C@@H]3O[C@H](CO)[C@@H](O)[C@H](O)[C@H]3O)cc(O)cc2OC1(O)Cc1ccc(O)cc1 (some centres not stated),inactive
7,CCCCn1c(-c2ccccc2)nc(-c2ccccc2)c1CN(Cc1ccc2c(c1)OCO2)Cc1ccc2c(c1)OCO2,inactive
8,Cc1ccc(C2(COC(=O)C(C)C)CO2)c(OC(=O)C(C)C)c1 (configuration not stated),inactive
9,Cn1nccc1Nc1nccc(-c2ccn([C@H](CO)c3ccc(Cl)c(F)c3)c(=O)c2)n1,inactive
10,COc1cc2ncnc(Oc3cccc(NC(=O)Nc4cc(C(C)(C)C(F)(F)F)on4)c3)c2cc1OC,inactive
11,CC1(C)CC[C@]2(C(=O)OC3OC(CO)C(O)C(O)C3O)CC[C@]3(C)C(=CCC4[C@@]5(C)CC[C@H](OC6OC(C(=O)O)C(O)C(O)C6O)C(CO)(CO)C5CC[C@]43C)[C@@H]2C1 (some centres not stated),inactive
12,Nc1ncnc2c1ncn2[C@@H]1O[C@H](CO)C[C@H]1O,inactive
13,O=[N+]([O-])c1ccc(-[n+]2nc(-c3ccccc3)nn2-c2ccc(I)cc2)cc1,inactive
14,O=C(NC(NC(=S)Nc1ccc(F)c([N+](=O)[O-])c1)C(Cl)(Cl)Cl)C(c1ccccc1)c1ccccc1 (configuration not stated),inactive
15,Cc1ccc(C(=O)N2CCN(c3ccc([N+](=O)[O-])cc3)CC2)cc1Cl,inactive
16,C=C1/C(=C/C=C2\CCC[C@]3(C)[C@@H]([C@H](C)/C=C/C(=O)C4CC4)CC[C@@H]23)C[C@@H](O)C[C@@H]1O,inactive
